According to PubChem BioAssay (NCATS):
Inconclusive results are not listed. Where a call stands in place of a potency, no number is given. Calls of active or inactive are those of the source. Calls follow the shape of the dose curve; as a rule, active = well fitted inhibition curve with a large enough effect; inconclusive = small, poorly fitted or top-dose-only effect; inactive = flat fitted curve, though single readings scatter. Where a SMILES comes first, the peptide text is derived from it. The star is where a group is joined. AMC = Cc1cc(=O)oc2cc(N*)ccc12; Cbz = O=C(OCc1ccccc1)*; Hexanoyl = CCCCCC(=O)*
Potency is read from the fitted curve at half-maximal effect.

What follows are compounds tested against Phospholipid hydroperoxide glutathione peroxidase GPX4 (Homo sapiens) (UniProt P36969) (assay: Primary qHTS Assay for Inhibitors of Recombinant Selenoprotein Glutathione Peroxidase 4 (GPX4) (AID 1845192; also: nearly all actives have a fitted effect of over 65% in size)). Conditions: recombinant GPX4, GR-coupled NADPH fluorescence, 15 min; series mostly up to 27.8 µM.
Phospholipid hydroperoxide glutathione peroxidase GPX4 (Homo sapiens), sequence (P36969 whole entry, looked up): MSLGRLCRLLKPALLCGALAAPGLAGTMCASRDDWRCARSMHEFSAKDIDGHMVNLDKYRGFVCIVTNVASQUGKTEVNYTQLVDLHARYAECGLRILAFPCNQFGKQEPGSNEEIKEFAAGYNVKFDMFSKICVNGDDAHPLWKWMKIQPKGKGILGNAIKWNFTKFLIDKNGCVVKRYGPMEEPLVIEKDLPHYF
From the text: Assay Provider: Elias S.J. Arner MD PhD.
Department of Medical Biochemistry and Biophysics
Karolinska Institutet, Solna, Stockholm, Sweden
Selenoprotein glutathione peroxidases (GPX), like the ubiquitously expressed GPX1 and the ferroptosis modulator GPX4, enact their antioxidant activities by reducing hydroperoxides using glutathione. […] GPX1 and GPX4 inhibitors have thus shown promise as anti-cancer agents. Existing inhibitors are often promiscuous, or modulate GPX activity only indirectly, so novel direct inhibitors identified through screening against GPX1 and GPX4 could be valuable. Here, we developed optimized glutathione reductase (GR)-coupled GPX assays for the biochemical high-throughput screen (HTS) of almost 12,000 compounds with known mechanisms of action. Initial hits were triaged using a GR counter-screen, assessed for isoform specificity using a separate GPX2 assay, and were assessed for general selenocysteine-targeting activity using a thioredoxin reductase (TXNRD1) assay. With this suite of assays, we identified novel GPX1/GPX2- and GPX4-specific inhibitors and can here present a validated pipeline for future discovery research for selenoprotein-targeting agents.
SEQUENCE No. (e.g., 1, 2, 3, etc.); […] (e.g., Cells, Incubation, Reagent, etc.); VALUE; DESCRIPTION.
1; Reagent 1; 3 uL; 333.33 nM GPx4 enzyme or no enzyme control in 1536-well, black, solid Greiner assay plate.
2; Compound; 25 nL; Kalypsis pin tool (Wako USA) equipped with a 1536-well pin head.
3; Incubation; 30 min; room temperature.
4; Reagent 2; 1 uL; 500 nM GR, 5 mM GSH, 2.5 mM NADPH solution
5; Reagent 3; 1 uL; 2.5 mM CHP in 50% EtOH.
6; Detection; Fluorescence; ViewLux microplate reader, excitation 340 nm and emission 450 nm.
7; Incubation; 15 min; room temperature.
8; Detection; Fluorescence; ViewLux microplate reader, excitation 340 nm and emission 450 nm.
NOTES (numbers refer to Sequence numbers above)
1. 3 µL of 333.33 nM GPX4 and 0.016% BSA in assay buffer (50 mM Tris-HCl, 2 mM EDTA (pH 7.5), 150 mM NaCl) was added to columns 3-48 of 1536-well plates using a BioRAPTR Flying Reagent Dispenser (Let's Go Robotics (LGR), Carlsbad, CA). A no-enzyme control (0.01% BSA in TES assay buffer) was added to columns 1-2.
2. 25 nL, library and DMSO controls were added to each well with a pin tool (Kalypsys).
3. The assay plates were incubated for 30 minutes at room temperature.
4. 1 µL of master mix (500 nM glutathione reductase (GR), 5 mM reduced glutathione (GSH), 2.5 mM NADPH in assay buffer) was added.
5. 1 µL of cumene hydroperoxide (CHP) ([2.5 mM] in 50% EtOH) was then added within 5 minutes to initiate the reaction. Final concentrations were: 200 nM GPX4, 1 mM GSH, 0.5 mM CHP, 0.5 mM NADPH, 100 nM GR, 0.01% BSA.
6. Initial fluorescence readout (t=0) at 340/450 nm was measured using a ViewLux multimodal detector (PerkinElmer, Waltham, MA).
8. Endpoint fluorescence readout (t=15) at 340/450 nm was measured 15 min after room temperature incubation.
`CC(=O)OC/C(=C/C(=O)O)CC[C@@H]1C(CO)=CC[C@@H]2C(C)(C)CCC[C@@]12C` was tested, and the Potency was “inactive”. For `C=C1[C@H](OC(C)=O)[C@H]2[C@@H](OC(=O)c3ccccc3)[C@@H](C)C[C@]2(O)[C@@H](OC(C)=O)[C@H](C)/C=C/C(C)(C)C(=O)[C@H](OC(C)=O)[C@H]1OC(C)=O`, the Potency was “inactive”. For `C=C1[C@H](OC(C)=O)[C@H]2[C@@H](OC(C)=O)C(C)C[C@]2(OC(C)=O)C(=O)[C@H](C)/C=C/C(C)(C)C(=O)[C@H](OC(=O)C(C)C)[C@H]1OC(C)=O` (stereo not given in full), the Potency was “inactive”. In the case of `C[C@@H]1O[C@@H](O[C@@H]2[C@@H](O)[C@H](O[C@@H]3[C@@H](O)[C@@H](O)[C@H](O[C@H]4[C@H](OC(=O)[C@]56CCC(C)(C)C[C@H]5C5=CCC7[C@@]8(C)C[C@H](O)[C@H](O[C@@H]9O[C@H](C(=O)O)[C@@H](O)[C@H](O)[C@H]9O)[C@@](C)(CO)C8[C@H](O)C[C@@]7(C)[C@]5(C)C[C@H]6O)O[C@@H](CO)[C@@H]4O)O[C@H]3C)OC[C@H]2O)[C@H](O)[C@H](O)[C@H]1O` (stereo not given in full), the Potency is reported as “inactive”. For `CC(O)C1CCC2C3CCC4CC(OC5OC(C(=O)O)C(O)C(O)C5O)CCC4(C)C3CCC12C` (stereo not given), the Potency was “inactive”. `CC1(C)C(=O)CCC2(C)C1C(O)C=C1COC(=O)C12O` (stereo not given) was tested, and the Potency was “inactive”. `COc1ccc(NC(=O)c2ccc(-c3ccc(C(N)=O)cc3C)cc2)cc1N1CCN(C)CC1` was tested, and the Potency was “inactive”. With `CCCCCC(=O)N1CCC[C@H]1C(=O)N[C@@H](Cc1ccc(O)cc1)C(=O)OC` (Hexanoyl-Pro-Tyr-OMe) the Potency was “inactive”. With `Cc1cc(-c2nncc3c(C(C)(C)C)c(OCc4ncnn4C)nn23)no1` the Potency was “inactive”. In the case of `C=C1CC23CC1CCC2C12OC(=O)C(C)(C(O)CC1O)C2C3C(=O)O` (stereo not given), the Potency is reported as “inactive”. In the case of `CC(=O)O[C@@H]1[C@H](O[C@@H]2O[C@H](CO)[C@@H](O)[C@H](O)[C@H]2O)[C@@H](O[C@@H]2O[C@@H](C)[C@H](O)[C@@H](O[C@@H]3O[C@H](CO)[C@@H](O)[C@H](O)[C@H]3O)[C@H]2O)[C@H](OC(=O)[C@]23CCC(C)(C)C[C@H]2C2=CCC4[C@@]5(C)C[C@H](O)[C@H](O[C@@H]6O[C@H](C(=O)O)[C@@H](O)[C@H](O)[C@H]6O)[C@@](C)(C(=O)O)C5CC[C@@]4(C)[C@]2(C)CC3)O[C@@H]1C` (stereo not given in full), the Potency is reported as “inactive”. For `CCOc1ncc(S(=O)(=O)N2CCN(CC)CC2)cc1-c1nc2c(CC)n(CCOC)nc2c(=O)[nH]1`, the Potency was “inactive”. In the case of `CC(=O)OC[C@]12[C@@H](OC(=O)c3ccoc3)C[C@@H]3[C@@H](OC(C)=O)[C@]1(OC3(C)C)[C@@](C)(O)C[C@H](OC(=O)c1ccoc1)[C@@H]2OC(=O)c1ccoc1`, the Potency is reported as “inactive”. For `C=C1CCC2C(C)(C)CC(O)CC2(C)C1CCC(C)CC(=O)O` (stereo not given), the Potency was “inactive”. For `COC(O)(CC(C)C)C1Oc2cc(C)[nH]c(=O)c2O1` (stereo not given), the Potency was “inactive”. In the case of `C[C@]12CCC[C@](C)(C(=O)O)C1[C@@H](O)[C@@H](O)C13CC(CCC12)C(CO)(O[C@@H]1O[C@H](CO)[C@@H](O)[C@H](O)[C@H]1O)C3` (stereo not given in full), the Potency is reported as “inactive”. In the case of `C=C(C)[C@@H]1CC[C@]2(CO)CC[C@]3(C)[C@H](CC[C@@H]4[C@@]5(C)CC[C@H](O)C(C)(C)[C@@H]5CC[C@]43C)[C@@H]12`, the Potency is reported as “inactive”. In the case of `COC(=O)[C@H](c1ccccc1Cl)N1CCC2SC(=O)C=C2C1` (stereo not given in full), the Potency is reported as “inactive”. For `CC1(C)CC[C@]2(C(=O)O[C@@H]3O[C@H](CO)[C@@H](O)[C@H](O)[C@H]3O)CC[C@]3(C)C(=CCC4[C@@]5(C)CC[C@H](OC6OC(C(=O)O)C(OC7OC(CO)C(O)C(O)C7O)C(O)C6O)C(C)(C)C5CC[C@]43C)C2C1` (stereo not given in full), the Potency was “inactive”. In the case of `On1ncc(C2CCNCC2)c1-c1cccc(-c2ccccc2)c1`, the Potency is reported as “inactive”. In the case of `Cc1cc(=O)oc2cc(NC(=O)[C@H](CCC(=O)O)NC(=O)[C@H](CC(C)C)NC(=O)[C@H](CC(C)C)NC(=O)OCc3ccccc3)ccc12` (Cbz-Leu-Leu-Glu-{AMC}), the Potency is reported as 22.7 µM (active). For `C[C@@H]1C[C@H]2OC(=O)[C@@]3(C)CCC[C@](C)(C23)[C@@]1(O)CCC1=CC(=O)OC1O` (stereo not given in full), the Potency was “inactive”. For `CC(CC(C)O[C@@H]1O[C@H](CO)[C@@H](O)[C@H](O)[C@H]1O)OC(=O)/C=C/c1ccc(O)cc1` (stereo not given in full), the Potency was “inactive”. With `Cc1ccc([C@@H]2CC=C(C(=O)O)[C@H](c3ccc(C(C)(C)C)cc3)N2S(=O)(=O)c2ccc(C)cc2)cc1` the Potency was “inactive”. With `COc1ccc(C2(O)c3ccccc3NC(=O)C2OC)cc1` (stereo not given) the Potency was “inactive”. For `COc1cc(CCCO)ccc1O[C@@H]1O[C@H](CO)[C@@H](O)[C@H](O)[C@H]1O`, the Potency was “inactive”. With `C[C@@H]1O[C@@H](O[C@H]2[C@H](O)[C@@H](O)[C@H](OC(=O)[C@]34CCC(C)(C)C[C@H]3C3=CCC5[C@@]6(C)CC[C@H](O[C@@H]7O[C@H](C(=O)O)[C@@H](O)[C@H](O)[C@H]7O)C(C)(C)C6CC[C@@]5(C)[C@]3(C)CC4)O[C@@H]2CO)[C@H](O)[C@H](O)[C@H]1O` (stereo not given in full) the Potency was “inactive”. In the case of `CC1=C[C@H]2[C@@H](CC1=O)[C@H](C)C[C@H](O)[C@H]2C(C)C`, the Potency is reported as “inactive”. For `CCC1(O)CC2c3cc(OC)c(OC)cc3CCN2CC1CC(C)C` (stereo not given), the Potency was “inactive”. For `CC(O)C(O)/C=C/C=C/C(=O)O[C@@H]1C=C(C(=O)O)[C@](O)(CO)[C@@]2(C)CCCC(C)(C)[C@H]12` (stereo not given in full), the Potency was “inactive”. `COc1cc(O)cc(O[C@@H]2O[C@H](CO)[C@@H](O[C@@H]3OC[C@](O)(CO)[C@H]3O)[C@H](O)[C@H]2O)c1OC` was tested, and the Potency was “inactive”. In the case of `C/C(=C\C(=O)C(C)C1CCC2C3=C(CCC21C)C1(C)CCC(=O)C(C)(C)C1(O)CC3)C(C)(C)O` (stereo not given), the Potency is reported as “inactive”. For `O=C(O)CC1(O)C(=O)Nc2ccccc21` (stereo not given), the Potency was “inactive”. With `O=C(O)Cn1nnc(-c2ccc(CN(CCCCOc3ccc(CN4CCCC4)cc3)CCc3ccccc3)cc2)n1` the Potency was “inactive”. `Cc1ccc2nc(NC(=O)CSc3nc4c(c(=O)n3-c3ccc(F)cc3)SCC4)sc2c1` was tested, and the Potency was “inactive”. For `COc1cc(O[C@@H]2O[C@H](CO[C@H]3OC[C@](O)(CO)[C@H]3O)[C@@H](O)[C@H](O)[C@H]2O)cc(OC)c1O`, the Potency was “inactive”. In the case of `Cc1c(Cc2ccc3ccccc3n2)c2cc(F)ccc2n1CC(=O)O`, the Potency is reported as “inactive”. `O=C(/C=C/c1ccc(O)c(O)c1)O[C@H]1[C@H](OC2CCCCC2O)O[C@H](CO)[C@@H](O)[C@@H]1O` (stereo not given in full) was tested, and the Potency was “inactive”. With `CC1(C)CC[C@]2(C(=O)O[C@@H]3O[C@H](CO[C@@H]4O[C@H](CO)[C@@H](O)[C@H](O)[C@H]4O)[C@@H](O)[C@H](O[C@@H]4O[C@H](CO)[C@@H](O)[C@H](O)[C@H]4O)[C@H]3O)[C@H](O)C[C@]3(C)C(=CCC4[C@@]5(C)CC[C@H](O[C@@H]6OC[C@@H](O)[C@H](O)[C@H]6O)[C@@](C)(C(=O)O)C5CC[C@]43C)[C@@H]2C1` (stereo not given in full) the Potency was “inactive”. For `CCCCC(=O)N1c2ccccc2NC2=C(C(=O)CCC2)C1c1ccccc1Cl` (stereo not given), the Potency was “inactive”.
